# Bioassay records deposited in PubChem by National Center for Advancing Translational Sciences (NCATS).
# ALDH1A1 block – inhibitors of human aldehyde dehydrogenase 1A1; Potency, µM (doses to about 75.3 µM), for the others: top-dose activity, negative = inhibition, hits mostly inhibitors; Purified ALDH1A1, NADH fluorescence, propionaldehyde substrate; AID 1030; 220,000 compounds, 7.3% hits; active means well fitted inhibition curve with a large enough effect, not every such curve was filed as active; inconclusive means small, poorly fitted or top-dose-only effect, or another doubt; inactive means no such curve, though single readings can be large or run the other way;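 further: potency means the concentration at half of the fitted maximal effect; plate controls were no enzyme wells and a reference inhibitor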
# HPGD block – HPGD (human) dehydrogenase inhibition. purified HPGD, NADH fluorescence kinetic, PGE2 substrate. 150,000 compounds, 4.3% hits. AID 894. Potency, µM, without a hit: top-dose activity change, negative = inhibition, usual class: inhibitors; active means well fitted inhibition curve with a large enough effect, not every such curve was filed as active; inconclusive means small, poorly fitted or top-dose-only effect, or another doubt; inactive means no such curve, though single readings can be large or run the other way; further: potency means the concentration at half of the fitted maximal effect; on the % scale 0 is the no-effect control and ±100 the full control effect
# Target sequence (P15428 whole entry, looked up): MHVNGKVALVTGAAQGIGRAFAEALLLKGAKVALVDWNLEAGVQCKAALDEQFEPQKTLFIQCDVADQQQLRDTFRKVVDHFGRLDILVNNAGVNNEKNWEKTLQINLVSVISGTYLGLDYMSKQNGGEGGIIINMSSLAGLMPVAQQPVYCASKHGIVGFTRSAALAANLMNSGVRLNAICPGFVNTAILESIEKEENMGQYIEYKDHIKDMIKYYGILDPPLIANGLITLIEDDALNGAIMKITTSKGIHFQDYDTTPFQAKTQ
#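 NADH formation kinetics: reaction with 30 uM PGE2 and 1 mM NAD+ (final), 20 nM enzyme, Tris-HCl pH 8 with Tween 20, after 15 min compound preincubation at room temperature. Fluorescence change, last versus first of five reads.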
# HTT cytoprotect – cytoprotection in Huntington HTT-Q103 PC12 cell model | PC12 HTT-Q103 induced, cytoprotection, ATP luminescence, 40 h | 230,000 compounds, 0.14% hits | AID 1471 | Potency, µM (series often up to 56.4 µM), for the others: cytoprotection (ATP increase), actives largely listed as activators; further: potency means the concentration at half of the fitted maximal effect; % of control where 0% means no effect; nearly all actives have a fitted effect of over 45% in size
#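 Quantitative HTS on tebufenozide-induced (100 nM) PC12 cells expressing HTTQ103 exon 1–GFP; compounds tested as a concentration series; survival measured via cellular ATP.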
# PNC inhibitor – perinucleolar compartment assembly inhibition | PC3M PTB-GFP, PNC prevalence imaging, 16 h; stronger effect = lower value | activity change (PNC), negative = inhibition, % at 10 µM | 140,000 compounds, 3.1% hits;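 active means readout at or below -70, meaning at least 70% loss of cells showing the perinucleolar compartment, a nuclear body marking cancer cells; inconclusive means readout between -30 and a set limit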;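 further: plate controls were DMSO wells for no effect and camptothecin positive control wells for full effect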
#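 Compounds are pinned in duplicate onto adhered PC3M cells stably expressing GFP-tagged PTB and incubated 16 h at 37 C. Cells are then fixed, nuclei stained with Hoechst, and PNC-positive cells counted.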
# HTT aggregate – mutant huntingtin aggregation inhibition; 220,000 compounds, 1.1% hits; PC12 HttQ103-GFP aggregates, Acumen cytometry, 40 h; Potency, µM (titrated, usually from 46.1 µM), for inactives: at the top dose activity change, negative = inhibition, usual class: inhibitors; AID 1688; further: potency means the concentration at half of the fitted maximal effect; on the % scale 0 is the no-effect control and ±100 the full control effect; nearly all actives have a fitted effect of over 60% in size
#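 Compounds (qHTS titration) were added to PC12 cells expressing an ecdysone-driven HTT exon 1 Q103–GFP fusion after induction with 100 nM tebufenozide. Aggregate formation was measured as GFP objects in cell lysates.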
# GoLoco inh red – inhibitors of human Gai1-RGS12 GoLoco interaction (red fluorophore); P63096; Gai1:RGS12 GoLoco peptide FP, rhodamine, 10 min; Potency, µM (doses to about 61.6 µM), for inactives: top-dose activity, negative = inhibition, most hits filed as inhibitors; 230,000 compounds, 0.44% hits; AID 880; active means well fitted inhibition curve with a large enough effect, not every such curve was filed as active; inactive means no such curve, though single readings can be large or run the other way; further: potency means the concentration at half of the fitted maximal effect; on the % scale 0 is the no-effect control and ±100 the full control effect; nearly all actives have a fitted effect of over 30% in size
# Target sequence (P63096 whole entry, looked up): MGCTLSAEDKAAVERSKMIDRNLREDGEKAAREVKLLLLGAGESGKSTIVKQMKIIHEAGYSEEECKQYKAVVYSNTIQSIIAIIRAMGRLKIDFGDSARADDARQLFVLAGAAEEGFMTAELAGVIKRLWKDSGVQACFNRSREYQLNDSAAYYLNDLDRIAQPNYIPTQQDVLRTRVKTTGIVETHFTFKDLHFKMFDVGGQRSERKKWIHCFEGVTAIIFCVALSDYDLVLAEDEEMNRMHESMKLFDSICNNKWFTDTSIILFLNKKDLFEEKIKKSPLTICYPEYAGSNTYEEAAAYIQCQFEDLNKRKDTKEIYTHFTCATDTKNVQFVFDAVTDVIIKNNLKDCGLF
# Numbers without * were called inactive; ? = inconclusive; nt = not tested or not shown; [ ] = remark or other dose. This is a sample that favours compounds with a hit; in the whole collection about 11% have one here. Unless noted, the call rests on the fitted dose curve; in most records, active means well fitted curve in the direction sought with a large enough effect; inconclusive means small, poorly fitted or top-dose-only effect, or another doubt; inactive means no such curve, though single readings can be large; an effect the other way counts as inactive or inconclusive.
SMILES,ALDH1A1 block,HPGD block,HTT cytoprotect,PNC inhibitor,HTT aggregate,GoLoco inh red
CCNc1ncc2nc(-c3cn(C)c4ccccc34)c(=O)n(C[C@H]3CCCO3)c2n1,11.0%,nt,?,nt,nt,-1.0%
Cc1ccc(S(=O)(=O)N2CCOCC2)cc1C(=O)c1nccn1C,18.9µM*,nt,-8.4%,nt,-1.7%,-2.5%
O=c1[nH]c(SCc2cccc(F)c2)nc2c1CCCC2,-10.0%,7.08µM*,nt,-17.4,-3.9%,6.6%
CCOC(=O)C1CCN(C(=O)CSCCSCC(=O)N2CCC(C(=O)OCC)CC2)CC1,11.2µM*,-10.1%,-2.8%[10 µM],-8.7,4.9%,1.3%
O=C(/C=C/c1ncc(C(F)(F)F)cc1Cl)OCc1ccccc1,?,-17.9%,-6.0%[10 µM],16.8,-19.4%,16.0%
CCOc1cccc(C=Nc2cc(C)cc(C)c2O)c1O,22.4µM*,11.2µM*,-12.5%,?,25.3%,49.2%
Cc1ccccc1OCC(=O)Nc1ccc2c(c1)C(=O)c1ccccc1C2=O,17.8µM*,-14.6%,7.5%[10 µM],43.6,-15.1%,0.3%
COc1ccc(C2C(C(=O)N3CCC(C(N)=O)CC3)CC(=O)N2c2ccc(OC)cc2)cc1 (stereo not given),?,nt,-8.2%,nt,22.7%,-9.3%
CC(C)Sc1nnc(Cn2c(=O)sc3ccccc32)n1-c1ccccc1,-5.9%,-11.5%,29.6%[10 µM],-25.9,-30.0%,3.6%
CC(C)[C@@H](CC(=O)N[C@@H]1CCNC[C@H]1C(=O)N[C@H](CC(=O)N[C@@H](CCC(=O)O)CC(=O)O)Cc1ccccc1)NC(=O)C[C@H](Cc1ccccc1)NC(=O)[C@@H]1CNCC[C@H]1N,1.1%,-9.2%,-40.9%,nt,nt,5.5%
COc1cccc(N2C(=O)CC(N3CCC(c4nc5ccccc5[nH]4)CC3)C2=O)c1 (stereo not given),31.6µM*,-13.6%,27.0%,71.3,-3.7%,-9.1%
COc1ccc2c(=O)c(OC)c(-c3ccccc3)oc2c1,?,?,nt,nt,nt,3.9%
C=CCNc1nc(-c2ccc([N+](=O)[O-])cc2)cs1,4.3%,-9.9%,nt,-113.8*,-10.9%,0.8%
NC(=O)c1c(NC(=O)c2cnccn2)sc2c1CCCC2,20µM*,nt,21.9%[10 µM],nt,-4.4%,4.0%
CCOC(=O)CN1C(=O)C(O)(CC(=O)c2cccc(OC)c2)c2ccccc21 (stereo not given),0.282µM*,0.1%,8.4%,-20.6,10.0%,-3.1%
CC1CCN(C(=O)C(C)Sc2nc(-c3ccccc3)cc(C(F)(F)F)n2)CC1 (stereo not given),?,15.8µM*,-17.0%,-11.8,-32.0%,0.5%
COc1ccccc1-c1cc(C(=O)NCc2ccco2)no1,-14.4%,20µM*,-16.7%,-13.0,-21.4%,3.5%
O=C(Nc1ccccc1)c1ccc(NCCN2CCOCC2)c(S(=O)(=O)N2CCOCC2)c1,7.5%,-1.7%,-5.6%,15.8,-13.8%,10.0%
N#C/C(=C/c1ccc([N+](=O)[O-])cc1)C(N)=O,?,nt,-7.3%,nt,19.5%,9.4%
CC(C)(C)c1cc(NC(=O)CCl)n(-c2ccccc2)n1,nt,nt,-19.9%[10 µM],nt,-9.2%[9.22 µM],4.9%
O=C(Oc1ccc(NC2=NS(=O)(=O)c3ccccc32)cc1)c1cccnc1,6.8%,nt,-3.2%,nt,-5.5%,5.4%
CCN(CC(=O)Nc1ccccc1OC)CC(=O)Nc1sccc1C#N,1.3%,nt,13.7%[10 µM],nt,11.9%,4.9%
COCCn1c(-c2ccc(Br)cc2)csc1=Nc1cccnc1,?,nt,2.1%[10 µM],nt,?,7.7%
CC(=O)Oc1ccc2c(c1)C(=O)c1ccccc1CO2,?,-21.1%,1.9%,27.5,-3.2%,-0.3%
Cc1cccc(-n2nnnc2SCC(=O)NCC2CCCO2)c1 (stereo not given),nt,nt,-3.0%[10 µM],nt,-18.8%[9.22 µM],11.1%
SMILES,ALDH1A1 block,HPGD block,HTT cytoprotect,PNC inhibitor,HTT aggregate,GoLoco inh red
O=C(c1cccnc1)N(Cc1ccccc1)c1ccccc1,0.9%,-7.2%,1.7%[0.074 µM],-11.7,-2.7%,9.9%
CC1CCCN(C(=S)Nc2ccc3nc4n(c(=O)c3c2)CCCCC4)C1 (stereo not given),?,-28.6%,5.6%[10 µM],-119.3*,3.7%,-3.6%
O=C(c1ccco1)N1CCN(C(=O)N2CCOCC2)CC1,31.6µM*,-10.8%,-24.1%,-6.6,-6.1%,7.3%
Cc1c(/C=N/NC(=O)C2(O)c3ccccc3-c3ccccc32)cnn1C,5.1%,-8.2%,nt,20.0,10.7%,5.9%
COc1cc([N+](=O)[O-])ccc1NC(=O)CCCOc1cccc(C)c1C,14.1µM*,-16.0%,-0.3%[10 µM],6.0,-2.6%,-3.2%
Cc1ccc(N=C2NC(=O)CS2)cc1,7.6%,?,-3.8%,?,5.2%,12.3%
Cc1ccc(S(=O)(=O)N2CCN(S(=O)(=O)N3CCOCC3)CC2)c(C)c1,12.6µM*,-9.5%,9.1%,-13.9,-11.5%,2.1%
COc1ccc(C(=O)NCCn2cc(SCC(N)=O)c3ccccc32)cc1,nt,nt,0.4%[10 µM],nt,-8.3%[9.22 µM],-3.4%
CCN(CC)c1ccc(/C=N/NC(=O)Cc2cccs2)c(O)c1,?,?,-89.2%[10 µM],17.8,25.1µM*,-10.4%
Cc1ccc(C(=O)ONc2ccc(N=O)cc2)cc1,?,-5.9%,36.6%[10 µM],-117.0*,1.6%,-3.9%
COc1ccc(-c2ccc3c(n2)sc2c(=O)[nH]c(=O)[nH]c23)cc1OC,?,nt,-13.1%,nt,3.1%,3.1%
CCC1CCCCN1Cc1nc2c(c(=O)n(C)c(=O)n2C)n1CC(C)C (stereo not given),1.2%,-7.9%,-18.7%,-95.0*,4.3%,-0.7%
COc1ccc(C/C(N)=N/OC(=O)C(c2ccccc2)c2ccccc2)cc1OC,6.31µM*,nt,13.3%,-4.7,3.3%,nt
CCN(CC)C(=S)NC(=O)Cc1ccccc1,4.8%,nt,-5.4%[10 µM],nt,6.2%[9.22 µM],15.4%
CCOC(=O)c1ccc(Cl)c(NC(=O)c2cccnc2)c1,11.2µM*,nt,-0.5%[10 µM],nt,-19.7%[9.22 µM],7.8%
N#CC(C#N)=Cc1ccc(NC(=O)c2ccc(Br)cc2)cc1,nt,nt,-4.9%[10 µM],nt,-22.0%[9.22 µM],11.2%
COc1c2c(cc3c1C(c1c(O)c4ccccc4oc1=O)N(C)CC3)OCO2 (stereo not given),?,?,3.5%,nt,nt,6.7%
